# Experimental data: PubChem BioAssay (NCI)
# Values joined by “and” are separate entries in the source; they are usually repeats but may differ in a detail not shown here. Equal values may be shown once. The panel holds about 83,000 compounds, 20% with a hit somewhere; the sample as a whole holds those more often.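 The endpoint reported here, percent growth, reads 100 for growth as untreated, 0 for no net growth and -100 for all cells dead.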 Active and inactive are the calls of the source. How the source made its calls: active means growth percent below 10; inactive means the rest.
# Experiments:
# Assay in all cases: NCI-60 one-dose screen, 48 h (100 = growth as untreated, 0 = no growth, -100 = all killed)
# Details in all cases: 10 µM unless noted
# T-47D breast = test system: T-47D breast
# BT-549 breast = test system: BT-549 breast
# MDA-MB-435 melanoma = test system: MDA-MB-435 melanoma
# SW-620 colon = test system: SW-620 colon
# MCF7 breast = test system: MCF7 breast
# HCT-116 colon = test system: HCT-116 colon
# HCC-2998 colon = test system: HCC-2998 colon
# KM12 colon = test system: KM12 colon
SMILES,growth (T-47D breast),growth (BT-549 breast),growth (MDA-MB-435 melanoma),growth (SW-620 colon),growth (MCF7 breast),growth (HCT-116 colon),growth (HCC-2998 colon),growth (KM12 colon)
CS(=O)(=O)OCC1NC(=O)C(COS(C)(=O)=O)NC1=O (stereo not drawn),104% (inactive) and 105% (inactive),78.1% (inactive) and 30.1% (inactive),107% (inactive) and 90.7% (inactive),106% (inactive) and 104% (inactive),93% (inactive) and 85% (inactive),93.7% (inactive) and 93.8% (inactive),89.7% (inactive) and 103% (inactive),104% (inactive) and 83.9% (inactive)
COc1ccc2oc3cc(NCCN(C)C)ccc3c(=O)c2c1,80.6% (inactive) and 63.4% (inactive),97.2% (inactive) and 93.9% (inactive),85.8% (inactive) and 70.8% (inactive),78% (inactive) and 55.4% (inactive),84.4% (inactive) and 67.8% (inactive),93.9% (inactive) and 54.1% (inactive),97.4% (inactive) and 77.1% (inactive),90.1% (inactive) and 79.8% (inactive)
COc1ccc(/C=C/C(=O)O)cc1OC,107% (inactive) and 106% (inactive),107% (inactive) and 111% (inactive),109% (inactive) and 112% (inactive),103% (inactive) and 102% (inactive),97.9% (inactive) and 102% (inactive),99.5% (inactive) and 105% (inactive),119% (inactive) and 102% (inactive),109% (inactive)
CNc1ccc(Cl)cc1S(=O)(=O)c1ccccc1[N+](=O)[O-],85.5% (inactive) and 69.2% (inactive),79.5% (inactive) and 86.9% (inactive),49.6% (inactive) and 6.48% (active),108% (inactive) and 105% (inactive),94.3% (inactive) and 89.9% (inactive),107% (inactive) and 90.2% (inactive),109% (inactive),75% (inactive) and 95.3% (inactive)
O=COCCCc1ccccc1,92.7% (inactive),104% (inactive),110% (inactive),103% (inactive),105% (inactive),96.1% (inactive),121% (inactive),109% (inactive)
CCOC(=O)c1ccc(N2C(=O)C(Cl)(c3ccccc3)C2c2ccco2)cc1 (stereo not drawn),30.4% (inactive),76.5% (inactive),93.4% (inactive),77.6% (inactive),62.4% (inactive),54% (inactive),95.8% (inactive),83.5% (inactive)
O=C(NC(CSSCC(NC(=O)OCc1ccccc1)C(=O)O)C(=O)O)OCc1ccccc1 (stereo not drawn),79.1% (inactive) and 82.4% (inactive),109% (inactive) and 81.3% (inactive),96% (inactive) and 100% (inactive),94.3% (inactive) and 106% (inactive),94.3% (inactive) and 93.2% (inactive),98.4% (inactive) and 74.7% (inactive),110% (inactive) and 96.2% (inactive),95.4% (inactive) and 106% (inactive)
O=C(c1ccncc1)c1c(Cc2ccccc2)ccc2ccccc12,113% (inactive),-7.98% (active),83.2% (inactive),90.4% (inactive),101% (inactive),82% (inactive),37.3% (inactive),102% (inactive)
O=C(O)Cc1cc(=O)[nH]n(-c2ccccc2)c1=O,98.2% (inactive),103% (inactive),108% (inactive),108% (inactive),98.9% (inactive),101% (inactive),106% (inactive),107% (inactive)
COc1ccccc1OCC(O)CO (stereo not drawn),91.4% (inactive) and 105% (inactive),107% (inactive),76.7% (inactive) and 96.1% (inactive),101% (inactive) and 109% (inactive),94.1% (inactive) and 105% (inactive),106% (inactive) and 102% (inactive),95% (inactive) and 86.1% (inactive),98% (inactive) and 108% (inactive)
CC1NC(C)c2ccc3ccccc3c2O1 (stereo not drawn),108% (inactive),107% (inactive),111% (inactive),111% (inactive),92% (inactive),102% (inactive),110% (inactive),111% (inactive)
Cc1cc(-c2ccc(N=Nc3c(C)nn(-c4ccc(S(=O)(=O)O)cc4)c3O)c(C)c2)ccc1N=Nc1ccc(O)c(C(=O)O)c1,99.7% (inactive),98.5% (inactive),110% (inactive),98.8% (inactive),94% (inactive),99.8% (inactive),94% (inactive),96.1% (inactive)
O=[N+]([O-])c1cccc2ccc(N/N=C/c3ccccc3O)nc12,38.1% (inactive) and 78% (inactive),68.6% (inactive) and 103% (inactive),101% (inactive) and 106% (inactive),21.7% (inactive) and 96.4% (inactive),42.5% (inactive) and 61.7% (inactive),20.8% (inactive) and 67.8% (inactive),110% (inactive),86.8% (inactive) and 84.3% (inactive)
COc1ccc(COC=O)cc1,91.2% (inactive),110% (inactive),113% (inactive),108% (inactive),99.3% (inactive),99.1% (inactive),94.3% (inactive),103% (inactive)
COC(=O)c1nc(N)nc(C(=O)OC)c1C(=O)c1cccc2ccccc12,109% (inactive),133% (inactive),108% (inactive),118% (inactive),94.5% (inactive),111% (inactive),106% (inactive),110% (inactive)
O=C(O)c1cccc(Br)c1,92.3% (inactive) and 83.4% (inactive),104% (inactive),114% (inactive) and 107% (inactive),112% (inactive) and 104% (inactive),98.7% (inactive) and 98.2% (inactive),99.7% (inactive) and 97.6% (inactive),122% (inactive) and 103% (inactive),101% (inactive) and 106% (inactive)
CCOC(=O)CN1CCC(C(=O)OCC)CC1,102% (inactive),105% (inactive),114% (inactive),108% (inactive),103% (inactive),98.1% (inactive),103% (inactive),109% (inactive)
Nc1c(S(=O)(=O)O)cc(Br)c2c1C(=O)c1ccccc1C2=O,90% (inactive) and 96.7% (inactive),110% (inactive),105% (inactive) and 115% (inactive),109% (inactive) and 111% (inactive),96.8% (inactive) and 93.8% (inactive),109% (inactive),108% (inactive) and 109% (inactive),104% (inactive) and 108% (inactive)
Nc1nc(N)c2cc(S(=O)(=O)c3ccccc3)ccc2n1,72.7% (inactive) and 59% (inactive),81.4% (inactive) and 54.6% (inactive),33.5% (inactive) and 31% (inactive),21.8% (inactive) and 25.3% (inactive),40.2% (inactive) and 29.5% (inactive),16.3% (inactive) and 13.4% (inactive),30.6% (inactive),32.5% (inactive) and 28.7% (inactive)
Nc1ccccc1SC1CC(=O)N(c2ccc(I)cc2)C1=O (stereo not drawn),82.3% (inactive),91.6% (inactive),91.8% (inactive),93.3% (inactive),86.5% (inactive),95.3% (inactive),103% (inactive),79.1% (inactive)
NNc1ncnc2cccc(Cl)c12,90.6% (inactive),112% (inactive),115% (inactive),104% (inactive),96.6% (inactive),98.1% (inactive),104% (inactive),106% (inactive)
